These results are taken from publication PMC5700166.

This experiment addresses T1, GST-Nv-NF-kB (Ser allele) (Nematostella vectensis, UniProt A7UNT2 2-411).
T1 sequence: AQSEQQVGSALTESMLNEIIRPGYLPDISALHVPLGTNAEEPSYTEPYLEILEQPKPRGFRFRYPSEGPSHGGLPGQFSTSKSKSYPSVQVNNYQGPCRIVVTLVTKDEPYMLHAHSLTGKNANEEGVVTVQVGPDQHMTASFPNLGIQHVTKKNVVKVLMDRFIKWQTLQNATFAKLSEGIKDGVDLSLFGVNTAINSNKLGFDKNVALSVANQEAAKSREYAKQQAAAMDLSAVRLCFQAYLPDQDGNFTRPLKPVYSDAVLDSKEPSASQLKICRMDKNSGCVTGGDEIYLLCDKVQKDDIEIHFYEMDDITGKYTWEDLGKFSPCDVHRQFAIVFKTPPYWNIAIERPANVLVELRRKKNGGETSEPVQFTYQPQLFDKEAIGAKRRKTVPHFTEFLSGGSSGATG
Kind of experiment: protein-binding microarray (PBM); PBM: ~300 nM protein, 6 mM HEPES pH 7.8, 80 mM KCl, 0.5 mM EDTA, 0.5 mM EGTA, 6% glycerol, 35 ng/ul poly-dIdC, 1% milk, 1 h, room temperature; Ap Aiptasia and Nv Nematostella (sea anemones) / Co Capsaspora / Aq Amphimedon (sponge) / Dm Drosophila / Hu human; RHD is the Rel homology domain; high values mean tight binding. The conditions noted are these: dsDNA, one strand shown.
“CCGATTAACATCAAAAAAACACCTGATGTTAATCGGGTCTTGATTCGCTTGACGCTGCTG”: the binding signal stood at 5.3 z-score.

As for “CCGATTAACATCACCCCGCCCCCTGATGTTAATCGGGTCTTGATTCGCTTGACGCTGCTG”, the binding signal worked out at 3.65 z-score.

“CCGATTAACATCATAAAAAAAAATGATGTTAATCGGGTCTTGATTCGCTTGACGCTGCTG”: the binding signal was 1.09 z-score.

Sequence “CCGATTAACATCAGGAGTCCCCCTGATGTTAATCGGGTCTTGATTCGCTTGACGCTGCTG” returned a binding signal of 5.14 z-score.

On to “CCGATTAACATCAGACATGGGAATGATGTTAATCGGGTCTTGATTCGCTTGACGCTGCTG”, for which the binding signal was found to be 1.34 z-score.

In turn, “CCGATTAACATCAAAAATTCACCTGATGTTAATCGGGTCTTGATTCGCTTGACGCTGCTG” gave a binding signal of 3.83 z-score.

“CCGATTAACATCAGAAATGCCCCTGATGTTAATCGGGTCTTGATTCGCTTGACGCTGCTG” registered a binding signal of 3.44 z-score.

Sequence “CCGATTAACATCAGGAACTCCCCTGATGTTAATCGGGTCTTGATTCGCTTGACGCTGCTG” had a binding signal of 5.51 z-score.

Regarding “CCGATTAACATCAAGGGAATTCCTGATGTTAATCGGGTCTTGATTCGCTTGACGCTGCTG”, the binding signal was 6.53 z-score.

Sequence “CCGATTAACATCAAAATAGCCCCTGATGTTAATCGGGTCTTGATTCGCTTGACGCTGCTG” showed a binding signal of 5.05 z-score.

“CCGATTAACATCAAGGAATTCCCTGATGTTAATCGGGTCTTGATTCGCTTGACGCTGCTG”: the binding signal is 6.37 z-score.

With “CCGATTAACATCAGGGGGAGTACTGATGTTAATCGGGTCTTGATTCGCTTGACGCTGCTG”, the binding signal came to 5.81 z-score.

“CCGATTAACATCAGGGGACCCCCTGATGTTAATCGGGTCTTGATTCGCTTGACGCTGCTG” registered a binding signal of 5.69 z-score.

For the sequence “CCGATTAACATCACCGCTTCCCTTGATGTTAATCGGGTCTTGATTCGCTTGACGCTGCTG”, the binding signal turned out to be 1.69 z-score.

Sequence “CCGATTAACATCACTTCCCCCCATGATGTTAATCGGGTCTTGATTCGCTTGACGCTGCTG” displayed a binding signal of 4.67 z-score.

For the sequence “CCGATTAACATCAAGAGTCCCCCTGATGTTAATCGGGTCTTGATTCGCTTGACGCTGCTG”, the binding signal is 5.78 z-score.

Turning to “CCGATTAACATCAGGGGATATACTGATGTTAATCGGGTCTTGATTCGCTTGACGCTGCTG”, the binding signal is 5.69 z-score.

“CCGATTAACATCACCCCCCCCCGTGATGTTAATCGGGTCTTGATTCGCTTGACGCTGCTG”: the binding signal was determined as 5.34 z-score.

“CCGATTAACATCAGGGAAATTAATGATGTTAATCGGGTCTTGATTCGCTTGACGCTGCTG” had a binding signal of 6.52 z-score.

The sequence “CCGATTAACATCAGGTATTTCCATGATGTTAATCGGGTCTTGATTCGCTTGACGCTGCTG” showed a binding signal of 1.6 z-score.

Sequence “CCGATTAACATCAAAATTCCCGATGATGTTAATCGGGTCTTGATTCGCTTGACGCTGCTG” gave a binding signal of 4.77 z-score.

“CCGATTAACATCAGGGACTTTAATGATGTTAATCGGGTCTTGATTCGCTTGACGCTGCTG” gave a binding signal of 6.21 z-score.

“CCGATTAACATCAGGGGGTTAAATGATGTTAATCGGGTCTTGATTCGCTTGACGCTGCTG” yielded a binding signal of 4.45 z-score.

For “CCGATTAACATCAGGGGGGGAGATGATGTTAATCGGGTCTTGATTCGCTTGACGCTGCTG”, the binding signal stood at 4.31 z-score.

In turn, “CCGATTAACATCATGGGGGGGAATGATGTTAATCGGGTCTTGATTCGCTTGACGCTGCTG” yielded a binding signal of 4.89 z-score.

Consider “CCGATTAACATCAGGAAATACCCTGATGTTAATCGGGTCTTGATTCGCTTGACGCTGCTG”, for which the binding signal turned out to be 6.46 z-score.

“CCGATTAACATCAGGAAAGCCCCTGATGTTAATCGGGTCTTGATTCGCTTGACGCTGCTG” returned a binding signal of 6.08 z-score.

As to “CCGATTAACATCAAAGAGCCCCCTGATGTTAATCGGGTCTTGATTCGCTTGACGCTGCTG”, the binding signal came out at 3.77 z-score.

“CCGATTAACATCAGCTCCCCCCCTGATGTTAATCGGGTCTTGATTCGCTTGACGCTGCTG” came in with a binding signal of 3.44 z-score.

In turn, “CCGATTAACATCAAAAAAACCCTTGATGTTAATCGGGTCTTGATTCGCTTGACGCTGCTG” yielded a binding signal of 5.27 z-score.

Take “CCGATTAACATCAAAAAATCACCTGATGTTAATCGGGTCTTGATTCGCTTGACGCTGCTG”: the binding signal amounted to 5.57 z-score.

“CCGATTAACATCATCTCCCCCCATGATGTTAATCGGGTCTTGATTCGCTTGACGCTGCTG” had a binding signal of 3.69 z-score.

“CCGATTAACATCAACACTCCCCCTGATGTTAATCGGGTCTTGATTCGCTTGACGCTGCTG”: the binding signal is 5.61 z-score.

The sequence “CCGATTAACATCACACTCCCCCCTGATGTTAATCGGGTCTTGATTCGCTTGACGCTGCTG” gave a binding signal of 4.56 z-score.

In the case of “CCGATTAACATCAGAGATCCCCCTGATGTTAATCGGGTCTTGATTCGCTTGACGCTGCTG”, the binding signal was determined as 6.44 z-score.

“CCGATTAACATCAGAAAAATCCCTGATGTTAATCGGGTCTTGATTCGCTTGACGCTGCTG” returned a binding signal of 5.14 z-score.

As for “CCGATTAACATCACCAAACCCCCTGATGTTAATCGGGTCTTGATTCGCTTGACGCTGCTG”, the binding signal is 6.38 z-score.

Sequence “CCGATTAACATCATGGTACTTGTTGATGTTAATCGGGTCTTGATTCGCTTGACGCTGCTG” had a binding signal of 1.85 z-score.

Turning to “CCGATTAACATCAAGGAACCCCCTGATGTTAATCGGGTCTTGATTCGCTTGACGCTGCTG”, the binding signal came out at 6.23 z-score.
